Measured values reported in ChEMBL document CHEMBL2218924, “A broad activity screen in support of a chemogenomic map for kinase signalling research and drug discovery” (Biochem J, 2013).

How the values were obtained:
[1] = target: Mitogen-activated protein kinase 14 (Homo sapiens) (UniProt Q16539); conditions: at 1 µM
[2] = target: Mitogen-activated protein kinase 14 (Homo sapiens) (UniProt Q16539); conditions: at 10 µM
[3] = target: Mitogen-activated protein kinase 11 (Homo sapiens) (UniProt Q15759); conditions: at 1 µM
Mitogen-activated protein kinase 11 (Homo sapiens), sequence (Q15759 whole entry): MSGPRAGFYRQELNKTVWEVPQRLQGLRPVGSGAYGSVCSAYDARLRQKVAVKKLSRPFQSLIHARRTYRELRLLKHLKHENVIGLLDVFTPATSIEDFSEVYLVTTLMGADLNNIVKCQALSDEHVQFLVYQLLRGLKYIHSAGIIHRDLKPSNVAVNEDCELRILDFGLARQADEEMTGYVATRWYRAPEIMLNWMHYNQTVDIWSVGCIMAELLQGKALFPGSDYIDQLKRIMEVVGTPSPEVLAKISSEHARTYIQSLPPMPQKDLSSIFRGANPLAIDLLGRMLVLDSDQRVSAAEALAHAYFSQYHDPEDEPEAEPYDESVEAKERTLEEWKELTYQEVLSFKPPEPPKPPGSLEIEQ

[4] = target: Mitogen-activated protein kinase 11 (Homo sapiens) (UniProt Q15759); conditions: at 10 µM
[5] = target: T1, Mitogen-activated protein kinase 12 (Homo sapiens) (UniProt P53778); conditions: at 10 µM
T1 sequence (whole entry): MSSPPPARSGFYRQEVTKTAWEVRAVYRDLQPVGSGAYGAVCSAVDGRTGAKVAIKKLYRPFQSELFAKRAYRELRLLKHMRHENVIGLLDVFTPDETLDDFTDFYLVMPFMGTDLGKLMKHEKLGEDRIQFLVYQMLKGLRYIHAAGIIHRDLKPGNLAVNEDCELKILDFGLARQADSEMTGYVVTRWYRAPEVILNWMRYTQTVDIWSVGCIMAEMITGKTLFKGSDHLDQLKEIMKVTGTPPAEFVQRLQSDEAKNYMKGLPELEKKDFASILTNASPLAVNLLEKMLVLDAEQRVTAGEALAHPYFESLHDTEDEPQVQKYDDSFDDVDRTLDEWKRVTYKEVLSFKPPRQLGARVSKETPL

[6] = target: T2, Serine/threonine-protein kinase Sgk3 (Homo sapiens) (UniProt Q96BR1); conditions: at 10 µM
T2 sequence (whole entry): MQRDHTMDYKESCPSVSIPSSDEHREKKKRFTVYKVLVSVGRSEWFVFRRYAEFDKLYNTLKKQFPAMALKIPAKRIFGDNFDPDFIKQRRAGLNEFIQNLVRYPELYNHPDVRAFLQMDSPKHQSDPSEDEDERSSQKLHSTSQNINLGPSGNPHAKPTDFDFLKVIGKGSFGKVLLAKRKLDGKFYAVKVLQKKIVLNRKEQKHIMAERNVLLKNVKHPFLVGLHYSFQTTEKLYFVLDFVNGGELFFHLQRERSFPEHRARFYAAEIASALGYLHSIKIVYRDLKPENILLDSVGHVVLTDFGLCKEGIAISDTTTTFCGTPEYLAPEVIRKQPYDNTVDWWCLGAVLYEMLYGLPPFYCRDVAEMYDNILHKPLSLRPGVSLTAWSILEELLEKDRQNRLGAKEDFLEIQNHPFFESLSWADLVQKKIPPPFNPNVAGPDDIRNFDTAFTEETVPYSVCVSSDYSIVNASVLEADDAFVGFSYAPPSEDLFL

[7] = target: Serine/threonine-protein kinase SIK1 (Homo sapiens) (UniProt P57059); conditions: at 1 µM
Serine/threonine-protein kinase SIK1 (Homo sapiens), sequence (P57059 whole entry): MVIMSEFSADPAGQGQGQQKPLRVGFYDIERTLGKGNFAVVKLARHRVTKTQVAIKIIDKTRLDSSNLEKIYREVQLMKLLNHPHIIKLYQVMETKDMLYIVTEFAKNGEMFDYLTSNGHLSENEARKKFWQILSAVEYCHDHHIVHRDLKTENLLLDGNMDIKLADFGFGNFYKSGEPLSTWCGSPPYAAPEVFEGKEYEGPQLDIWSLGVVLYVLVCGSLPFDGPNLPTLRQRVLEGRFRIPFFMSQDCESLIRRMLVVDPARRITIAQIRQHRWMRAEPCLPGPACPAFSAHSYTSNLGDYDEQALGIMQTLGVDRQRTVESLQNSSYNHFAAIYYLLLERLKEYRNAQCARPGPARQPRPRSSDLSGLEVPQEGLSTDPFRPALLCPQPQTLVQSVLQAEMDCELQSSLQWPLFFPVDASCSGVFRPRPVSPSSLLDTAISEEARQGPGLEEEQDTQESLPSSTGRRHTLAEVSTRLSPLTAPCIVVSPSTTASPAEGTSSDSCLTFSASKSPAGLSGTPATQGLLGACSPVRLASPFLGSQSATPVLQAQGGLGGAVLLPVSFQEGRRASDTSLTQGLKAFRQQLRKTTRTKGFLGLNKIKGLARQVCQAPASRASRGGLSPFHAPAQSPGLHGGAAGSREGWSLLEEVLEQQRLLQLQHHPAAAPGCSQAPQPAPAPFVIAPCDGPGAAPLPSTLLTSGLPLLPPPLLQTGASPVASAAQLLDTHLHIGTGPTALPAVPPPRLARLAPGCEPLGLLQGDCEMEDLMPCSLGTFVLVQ

[8] = target: Serine/threonine-protein kinase SIK1 (Homo sapiens) (UniProt P57059); conditions: at 10 µM
[9] = target: SRSF protein kinase 1 (Homo sapiens) (UniProt Q96SB4); conditions: at 1 µM
SRSF protein kinase 1 (Homo sapiens), sequence (Q96SB4 whole entry): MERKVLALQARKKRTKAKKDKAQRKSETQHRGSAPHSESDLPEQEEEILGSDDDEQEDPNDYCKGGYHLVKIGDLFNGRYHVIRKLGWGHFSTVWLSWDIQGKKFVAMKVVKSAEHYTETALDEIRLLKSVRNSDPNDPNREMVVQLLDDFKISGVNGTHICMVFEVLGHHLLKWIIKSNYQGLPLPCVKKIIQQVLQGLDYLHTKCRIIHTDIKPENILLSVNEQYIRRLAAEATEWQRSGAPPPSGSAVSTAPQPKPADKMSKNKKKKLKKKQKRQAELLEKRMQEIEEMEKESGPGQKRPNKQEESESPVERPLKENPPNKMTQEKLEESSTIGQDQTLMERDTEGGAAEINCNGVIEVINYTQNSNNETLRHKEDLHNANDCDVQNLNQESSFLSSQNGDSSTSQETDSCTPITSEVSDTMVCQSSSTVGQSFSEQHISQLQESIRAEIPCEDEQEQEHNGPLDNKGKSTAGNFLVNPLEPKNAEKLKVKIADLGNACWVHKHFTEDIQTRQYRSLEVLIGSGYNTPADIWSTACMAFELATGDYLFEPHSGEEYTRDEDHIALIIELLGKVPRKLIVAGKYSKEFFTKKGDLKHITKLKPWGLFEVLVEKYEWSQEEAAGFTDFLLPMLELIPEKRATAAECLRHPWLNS

[10] = target: SRSF protein kinase 1 (Homo sapiens) (UniProt Q96SB4); conditions: at 10 µM
[11] = target: SRSF protein kinase 2 (Homo sapiens) (UniProt P78362); conditions: at 1 µM
SRSF protein kinase 2 (Homo sapiens), sequence (P78362 whole entry, looked up): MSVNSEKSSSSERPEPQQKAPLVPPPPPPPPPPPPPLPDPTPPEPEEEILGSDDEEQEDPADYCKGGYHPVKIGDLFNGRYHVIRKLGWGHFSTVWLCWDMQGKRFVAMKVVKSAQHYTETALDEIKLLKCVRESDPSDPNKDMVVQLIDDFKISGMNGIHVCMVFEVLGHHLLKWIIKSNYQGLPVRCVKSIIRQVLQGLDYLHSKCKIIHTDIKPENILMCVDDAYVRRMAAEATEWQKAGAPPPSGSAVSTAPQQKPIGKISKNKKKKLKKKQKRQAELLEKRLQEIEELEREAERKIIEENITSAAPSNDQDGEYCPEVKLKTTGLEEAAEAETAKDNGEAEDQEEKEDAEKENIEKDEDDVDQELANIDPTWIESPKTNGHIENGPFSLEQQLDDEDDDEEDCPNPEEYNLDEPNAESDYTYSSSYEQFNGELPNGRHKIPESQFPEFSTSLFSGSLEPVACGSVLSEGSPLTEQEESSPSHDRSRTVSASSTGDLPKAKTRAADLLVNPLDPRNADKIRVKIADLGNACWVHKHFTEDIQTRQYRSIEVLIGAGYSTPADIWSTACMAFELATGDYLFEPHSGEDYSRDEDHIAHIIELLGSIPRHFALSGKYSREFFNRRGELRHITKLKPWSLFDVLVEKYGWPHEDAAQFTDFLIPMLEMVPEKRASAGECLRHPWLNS

[12] = target: SRSF protein kinase 2 (Homo sapiens) (UniProt P78362); conditions: at 10 µM
[13] = target: T1, Mitogen-activated protein kinase 12 (Homo sapiens); conditions: at 1 µM
[14] = target: T3, Mitogen-activated protein kinase 13 (Homo sapiens) (UniProt O15264); conditions: at 1 µM
T3 sequence (whole entry): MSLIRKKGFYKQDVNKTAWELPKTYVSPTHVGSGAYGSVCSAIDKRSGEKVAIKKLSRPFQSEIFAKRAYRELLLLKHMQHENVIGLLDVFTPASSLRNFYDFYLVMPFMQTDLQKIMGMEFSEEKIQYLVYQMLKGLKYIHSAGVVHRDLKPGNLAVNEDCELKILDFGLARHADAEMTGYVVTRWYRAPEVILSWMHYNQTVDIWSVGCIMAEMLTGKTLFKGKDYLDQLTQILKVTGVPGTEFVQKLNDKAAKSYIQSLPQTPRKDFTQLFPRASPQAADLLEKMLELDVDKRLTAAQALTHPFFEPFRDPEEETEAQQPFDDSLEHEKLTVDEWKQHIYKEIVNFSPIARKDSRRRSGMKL

[15] = target: T3, Mitogen-activated protein kinase 13 (Homo sapiens); conditions: at 10 µM
[16] = target: T4, Serine/threonine-protein kinase Sgk1 (Homo sapiens) (UniProt O00141); conditions: at 1 µM
T4 sequence (whole entry): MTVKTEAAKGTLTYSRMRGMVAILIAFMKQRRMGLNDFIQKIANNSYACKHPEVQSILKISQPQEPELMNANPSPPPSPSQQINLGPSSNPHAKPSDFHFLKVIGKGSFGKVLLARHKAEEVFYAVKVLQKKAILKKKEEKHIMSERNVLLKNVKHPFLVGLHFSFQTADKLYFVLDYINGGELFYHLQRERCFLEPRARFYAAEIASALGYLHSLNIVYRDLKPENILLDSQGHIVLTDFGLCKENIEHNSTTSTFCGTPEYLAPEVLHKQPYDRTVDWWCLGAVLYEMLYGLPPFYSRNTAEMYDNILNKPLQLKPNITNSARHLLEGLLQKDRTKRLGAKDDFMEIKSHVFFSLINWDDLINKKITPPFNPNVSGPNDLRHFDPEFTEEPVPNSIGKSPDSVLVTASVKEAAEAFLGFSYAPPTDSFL

[17] = target: T4, Serine/threonine-protein kinase Sgk1 (Homo sapiens); conditions: at 10 µM
[18] = target: T5, Serine/threonine-protein kinase Sgk2 (Homo sapiens) (UniProt Q9HBY8); conditions: at 1 µM
T5 sequence (whole entry): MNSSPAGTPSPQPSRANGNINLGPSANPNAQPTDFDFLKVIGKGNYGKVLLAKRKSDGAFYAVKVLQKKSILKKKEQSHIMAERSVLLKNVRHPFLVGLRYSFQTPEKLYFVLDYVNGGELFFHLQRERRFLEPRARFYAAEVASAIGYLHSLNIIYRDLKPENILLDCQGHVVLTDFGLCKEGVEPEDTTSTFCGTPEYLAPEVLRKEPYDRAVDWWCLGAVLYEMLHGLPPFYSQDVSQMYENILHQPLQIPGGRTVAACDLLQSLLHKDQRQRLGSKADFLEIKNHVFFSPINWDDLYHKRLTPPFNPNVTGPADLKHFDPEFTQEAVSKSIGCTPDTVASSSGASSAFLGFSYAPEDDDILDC

[19] = target: T5, Serine/threonine-protein kinase Sgk2 (Homo sapiens); conditions: at 10 µM
[20] = target: T2, Serine/threonine-protein kinase Sgk3 (Homo sapiens); conditions: at 1 µM

Mitogen-activated protein kinase 14 (Homo sapiens), sequence (Q16539 whole entry): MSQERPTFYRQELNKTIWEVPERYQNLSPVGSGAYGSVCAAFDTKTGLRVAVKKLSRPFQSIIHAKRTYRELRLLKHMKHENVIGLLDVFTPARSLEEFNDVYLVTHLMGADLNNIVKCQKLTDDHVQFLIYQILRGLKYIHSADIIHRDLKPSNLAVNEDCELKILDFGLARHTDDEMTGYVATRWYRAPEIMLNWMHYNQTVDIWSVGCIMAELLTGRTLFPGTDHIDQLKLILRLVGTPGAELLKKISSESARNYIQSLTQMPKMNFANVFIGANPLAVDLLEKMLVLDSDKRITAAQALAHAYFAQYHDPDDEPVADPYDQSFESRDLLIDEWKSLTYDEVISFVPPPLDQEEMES

With `CC(C)[C@H](CO)Nc1nc(Nc2cccc(Cl)c2)c2ncn(C(C)C)c2n1` the residual activity [1] was 88%, the residual activity [2] was 80% and the residual activity [3] was 101%. The residual activity [4] was 96%, the residual activity [5] was 98% and the residual activity [6] was 97%. For the same compound, the residual activity [7] was 85%, the residual activity [8] was 16% and the residual activity [9] was 52%. For the same compound, the residual activity [10] was -1%, the residual activity [11] was 32% and the residual activity [12] was 2%.
`O=[N+]([O-])/C=C/c1ccc2c(c1)OCO2` showed a residual activity [1] of 93%, a residual activity [2] of 105% and a residual activity [3] of 102%. The residual activity [4] was 110%, the residual activity [13] was 107% and the residual activity [5] was 99%. For the same compound, the residual activity [14] was 103%, the residual activity [15] was 98% and the residual activity [16] was 76%. For the same compound, the residual activity [17] was 105%, the residual activity [18] was 89% and the residual activity [19] was 66%. It also gave a residual activity [20] of 110%, a residual activity [6] of 87% and a residual activity [7] of 100%. For the same compound, the residual activity [8] was 112%, the residual activity [9] was 111% and the residual activity [10] was 99%. For the same compound, the residual activity [11] was 97% and the residual activity [12] was 98%.
Work on `COc1cc2ncnc(Nc3ccc(OCc4ccccc4)cc3)c2cc1OC` yielded a residual activity [1] of 102%, a residual activity [2] of 106% and a residual activity [3] of 107%. It also gave a residual activity [4] of 102%, a residual activity [13] of 111% and a residual activity [5] of 115%. The residual activity [14] was 127%, the residual activity [15] was 109% and the residual activity [16] was 115%. The residual activity [17] was 80%, the residual activity [18] was 89% and the residual activity [19] was 96%. The residual activity [20] was 115%, the residual activity [6] was 108% and the residual activity [7] was 82%. It also gave a residual activity [8] of 103%, a residual activity [9] of 102% and a residual activity [10] of 116%. The residual activity [11] was 108% and the residual activity [12] was 104%.
Work on `Nc1ncnc2[nH]nc(Nc3ccc(F)cc3)c12` yielded a residual activity [13] of 101% and a residual activity [5] of 96%.
For `c1ccc(-c2cnc(Nc3ccc(OCCN4CCCC4)cc3)s2)cc1`, the residual activity [13] was 115% and the residual activity [5] was 100%.
For `O=C1Nc2ccccc2/C1=C1/Nc2ccccc2/C1=N\OCCC(O)CO` (stereo unspecified), the residual activity [13] was 95%.
`CN[C@@H]1C[C@H]2O[C@@](C)([C@@H]1OC)n1c3ccccc3c3c4c(c5c6ccccc6n2c5c31)C(=O)NC4` was tested, and the residual activity [1] was 81%, the residual activity [2] was 79% and the residual activity [3] was 97%. The residual activity [4] was 89%.
`c1ccc(-c2n[nH]cc2-c2ccnc3ccccc23)nc1` was tested, and the residual activity [13] was 101%.
For `CC(=O)c1ccc(N2CCOCC2)cc1O`, the residual activity [13] was 110% and the residual activity [5] was 102%.
For `CC(C)c1nn(-c2c(Cl)cccc2Cl)c2nc(Cc3ccc(OCCO)cc3)[nH]c(=O)c12`, the residual activity [13] was 105% and the residual activity [5] was 101%.
